Experimental data reported in PubChem BioAssay.
Activity calls are given as the source filed them.

How the values were obtained:
[1] = optical density shifts of acrAB sulA E. coli – strain DRC41, OD650, 48 h, E. coli filamentation inducer project, primary screen (AID 1152); details: higher = more signal, called active from +8 up or from −8 down;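 also: E. coli MC1000 strain DRC41 lacking acrAB efflux pump and sulA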
[2] = probe aLefty1 binding on compound microarray – biochemical, small-molecule microarray, 635/667 nm fluorescence, primary screen (AID 1153); details: higher = more signal;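 also: score merges spot fluorescence with signal-to-noise ratio from the scanned slide images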
[3] = plasmodial surface anion channel blockers, osmotic lysis – cell-based, P. falciparum Indochina, OD700, 1 h, primary screen (AID 1154); details: P. falciparum Indochina infected RBC osmotic lysis, higher = more signal, called active from +8 up or from −8 down
[4] = plasmodial surface anion channel blockers, osmotic lysis – cell-based, P. falciparum Indochina, OD700, 2 h, primary screen (AID 1155);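 also: lysis reports solute entry through the parasite surface anion channel PSAC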; details: P. falciparum Indochina infected erythrocytes, higher = more signal, called active from +8 up or from −8 down
[5] = changes in parasitized red cell lysis, either direction – P. falciparum Indochina, OD700, 3 h, PSAC antagonist project, primary screen (AID 1156); details: P. falciparum-infected erythrocytes, osmotic lysis, higher = more signal, called active from +8 up or from −8 down
[6] = plasmodial surface anion channel blockers, osmotic lysis – cell-based, P. falciparum Indochina, OD700, 18 h, primary screen (AID 1157); details: P. falciparum Indochina infected erythrocytes, osmotic lysis OD700, 18 h; higher = more signal, called active from +8 up or from −8 down
[7] = S6 kinase pathway phospho-S6 level changes – cell-based, A549, cytoblot, luminescence, serum-stimulated, primary screen (AID 1158); details: 5 h, higher = more signal;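 also: serum-stimulated A549 lung adenocarcinoma cells; signal is phosphorylated S6 detected by cytoblot immunostaining with HRP secondary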
[8] = target: NADPH oxidase 2 (Homo sapiens) (UniProt P04839); experiment: compounds shifting NOX2 Amplex Red fluorescence – cell-based, HEK293-NOX2, PMA-stimulated, NOX inhibitor project, primary screen (AID 1159); details: 45 min, higher = more signal, called active from +8 up or from −8 down; also: test concentration not given here
Sequence of NADPH oxidase 2 (Homo sapiens) (P04839 whole entry, looked up): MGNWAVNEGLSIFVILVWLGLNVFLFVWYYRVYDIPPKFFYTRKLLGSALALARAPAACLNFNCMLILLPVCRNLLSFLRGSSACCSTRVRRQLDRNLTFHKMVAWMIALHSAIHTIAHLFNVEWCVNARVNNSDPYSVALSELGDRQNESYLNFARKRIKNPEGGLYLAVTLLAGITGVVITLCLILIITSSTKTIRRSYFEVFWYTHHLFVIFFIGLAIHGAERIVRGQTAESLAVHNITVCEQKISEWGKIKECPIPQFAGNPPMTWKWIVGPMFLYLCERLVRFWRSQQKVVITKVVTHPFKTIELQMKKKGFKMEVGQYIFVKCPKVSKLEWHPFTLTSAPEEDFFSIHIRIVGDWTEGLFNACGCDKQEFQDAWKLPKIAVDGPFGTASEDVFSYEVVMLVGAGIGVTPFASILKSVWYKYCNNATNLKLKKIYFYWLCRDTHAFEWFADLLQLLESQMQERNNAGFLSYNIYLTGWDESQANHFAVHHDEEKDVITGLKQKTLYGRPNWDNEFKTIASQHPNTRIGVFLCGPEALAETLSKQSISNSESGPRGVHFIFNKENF

[9] = target: NADPH oxidase 4 (Homo sapiens) (UniProt Q9NPH5); experiment: compounds shifting NOX4 Amplex Red fluorescence – cell-based, HEK293-NOX4, tetracycline-induced, NOX inhibitor project, primary screen (AID 1160); details: HEK293-NOX4, Amplex Red H2O2 fluorescence, 45 min; higher = more signal, called active from +8 up or from −8 down
Sequence of NADPH oxidase 4 (Homo sapiens) (Q9NPH5 whole entry, looked up): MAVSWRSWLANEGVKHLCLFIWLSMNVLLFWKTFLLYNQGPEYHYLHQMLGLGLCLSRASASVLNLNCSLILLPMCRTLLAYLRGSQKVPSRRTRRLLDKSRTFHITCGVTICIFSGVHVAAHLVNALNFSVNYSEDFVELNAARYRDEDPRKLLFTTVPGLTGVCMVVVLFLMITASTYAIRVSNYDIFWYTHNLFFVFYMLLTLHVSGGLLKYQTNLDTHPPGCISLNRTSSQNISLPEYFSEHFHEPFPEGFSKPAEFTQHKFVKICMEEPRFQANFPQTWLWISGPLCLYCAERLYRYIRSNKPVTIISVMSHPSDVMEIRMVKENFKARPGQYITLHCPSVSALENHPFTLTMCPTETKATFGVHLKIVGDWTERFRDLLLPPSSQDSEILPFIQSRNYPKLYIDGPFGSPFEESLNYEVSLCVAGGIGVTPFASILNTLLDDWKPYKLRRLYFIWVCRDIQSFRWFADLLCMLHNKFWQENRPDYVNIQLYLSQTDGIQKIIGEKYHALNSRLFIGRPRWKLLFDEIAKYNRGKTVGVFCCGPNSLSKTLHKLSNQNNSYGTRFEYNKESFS

[10] = target: NADPH oxidase 5 (Homo sapiens) (UniProt Q96PH1); experiment: compounds shifting NOX5 Amplex Red fluorescence – cell-based, HEK293-NOX5, NOX inhibitor project, primary screen (AID 1161); details: HEK293-NOX5, ionomycin, 45 min, higher = more signal
Sequence of NADPH oxidase 5 (Homo sapiens) (Q96PH1 whole entry, looked up): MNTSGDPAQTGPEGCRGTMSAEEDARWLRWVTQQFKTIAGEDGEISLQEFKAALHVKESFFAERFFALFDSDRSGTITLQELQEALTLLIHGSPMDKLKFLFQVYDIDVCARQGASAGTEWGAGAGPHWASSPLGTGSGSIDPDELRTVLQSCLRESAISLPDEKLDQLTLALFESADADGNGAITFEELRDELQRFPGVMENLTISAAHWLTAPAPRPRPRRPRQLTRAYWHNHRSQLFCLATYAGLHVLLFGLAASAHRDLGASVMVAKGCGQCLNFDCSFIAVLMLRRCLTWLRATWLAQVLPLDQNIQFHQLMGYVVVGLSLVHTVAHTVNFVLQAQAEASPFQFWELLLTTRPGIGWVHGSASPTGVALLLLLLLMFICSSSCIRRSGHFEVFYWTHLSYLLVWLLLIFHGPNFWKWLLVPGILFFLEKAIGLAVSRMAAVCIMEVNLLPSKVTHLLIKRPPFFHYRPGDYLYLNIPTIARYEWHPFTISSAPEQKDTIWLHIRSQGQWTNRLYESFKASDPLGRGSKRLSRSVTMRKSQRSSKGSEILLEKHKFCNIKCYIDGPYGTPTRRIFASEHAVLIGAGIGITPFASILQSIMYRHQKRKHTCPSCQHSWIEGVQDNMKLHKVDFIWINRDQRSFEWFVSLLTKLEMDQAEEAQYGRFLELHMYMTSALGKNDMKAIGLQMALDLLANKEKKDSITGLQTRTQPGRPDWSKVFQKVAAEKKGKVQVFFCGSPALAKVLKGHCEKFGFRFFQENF

[11] = compound effects on lung adenocarcinoma cell viability – A549, calcein-AM fluorescence, 48 h, basal, profiling panel (AID 1162); details: higher = more signal; also: test concentration not given here
[12] = compound effects on differentiated 3T3-L1 adipocyte viability – cell-based, 3T3-L1 adipocytes, calcein-AM fluorescence, 48 h, basal, profiling panel (AID 1163); details: 3T3-L1 adipocytes viability, higher = more signal; also: test concentration not given here
[13] = compound effects on hepatocellular carcinoma cell viability – HepG2, calcein-AM fluorescence, 48 h, basal, profiling panel (AID 1164); details: higher = more signal; also: test concentration not given here
[14] = compound effects on multiple myeloma cell viability – MM1S, calcein-AM fluorescence, 48 h, basal, profiling panel (AID 1165); details: higher = more signal;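 also: viability of MM1S multiple myeloma cells under basal unstimulated conditions; test concentration not given here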
[15] = calcein-AM signal in unstimulated myeloma cells – cell-based, calcein-AM fluorescence, 48 h, PK04 Diversity Set, profiling panel (AID 1166); details: RPMI8226 myeloma viability, higher = more signal;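 also: cells grown under basal conditions without added stimulus; test concentration not given here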
[16] = JC-1 mitochondrial signal, unstimulated HepG2 cells – cell-based, JC-1 fluorescence, 24 h, 100 nL compound, profiling panel (AID 1167); details: HepG2 mitochondrial potential, higher = more signal; also: test concentration not given here
[17] = JC-1 mitochondrial signal, unstimulated adipocytes – cell-based, JC-1 fluorescence, 3T3-L1 adipocytes, 24 h, 100 nL compound, profiling panel (AID 1168); details: JC-1 mitochondrial fluorescence, higher = more signal, called active from +8 up or from −8 down; also: test concentration not given here
[18] = JC-1 mitochondrial signal, unstimulated myeloma cells – cell-based, JC-1 fluorescence, RPMI8226, 24 h, 100 nL compound, profiling panel (AID 1169); details: JC-1 mitochondrial potential fluorescence, higher = more signal; also: test concentration not given here
[19] = JC-1 mitochondrial signal, unstimulated MM1S myeloma – cell-based, JC-1 fluorescence, 24 h, 100 nL compound, profiling panel (AID 1170); details: MM1S mitochondrial potential, higher = more signal; also: test concentration not given here
[20] = resazurin metabolic signal in A549 cells – cell-based, resazurin fluorescence, 24 h, PK04 Diversity Set, profiling panel (AID 1171); details: A549 viability, higher = more signal, called active from +8 up or from −8 down; also: test concentration not given here

Structure (SMILES)	z-score [1]	composite z-score [2]	z-score [3]	z-score [4]	z-score [5]	z-score [6]	z-score [7]	z-score [8]	z-score [9]	z-score [10]	z-score [11]	z-score [12]	z-score [13]	z-score [14]	z-score [15]	z-score [16]	z-score [17]	z-score [18]	z-score [19]	z-score [20]
O=C1C2C=CC(C(O)c3ccc(B(O)O)cc3)N(Nc3ccc([N+](=O)[O-])cc3)C2C(=O)N1c1ccccc1 (stereo not given)	-1.07 (inactive)	0.363	2.01 (inactive)	1.21 (inactive)	0.136 (inactive)	0.606 (inactive)	-0.537	-1.73 (inactive)	-0.374 (inactive)	-3.79	-2.05	-0.167	-5.4	0.0297	-4.09	-1.66	3.71 (inactive)	-0.213	-1.22	0.0312 (inactive)
COc1ccc(C(=O)Nc2cccc(CN3C(=O)[C@@]4(O[C@@H](CCn5cc([C@H](O)c6ccccc6)nn5)[C@H]([Si](C)(C)c5ccc(OC)cc5)[C@H]4C)c4ccccc43)c2)cc1	-0.677 (inactive)	0.379	4.91 (inactive)	0.715 (inactive)	0.618 (inactive)	1.04 (inactive)	0.858	-0.492 (inactive)	0.663 (inactive)	2.23	-0.311	0.0953	-3.44	-2.63	-3.6	-2.16	-0.694 (inactive)	-1.03	-2.24	-1.88 (inactive)
Cc1ccc(S[C@]2(C(=O)NCC(C)C)CC(=O)N(Cc3ccccc3)[C@@H]2c2ccc(CO)cc2)cc1	-0.747 (inactive)	0.171	2.36 (inactive)	0.522 (inactive)	-0.111 (inactive)	0.451 (inactive)	0.138	-0.336 (inactive)	0.361 (inactive)	0.499	0.204	0.38	-0.056	-1.32	-0.152	-0.135	-0.239 (inactive)	0.205	0.435	1.23 (inactive)
C[N+](C)(C)CCCCNC(=O)[C@H]1C[C@H]2C(=O)N3CCC[C@H]3C(=O)N2[C@H]1c1ccc(O)cc1	-0.314 (inactive)	-0.0141	0.542 (inactive)	0.196 (inactive)	-1.66 (inactive)	0.0068 (inactive)	-0.0429	-2.45 (inactive)	-0.739 (inactive)	-1.42	-0.814	0.0179	-0.674	-0.642	-0.772	-1.1	-1.5 (inactive)	0.0553	-0.38	0.0558 (inactive)
[N-]=[N+]=NCc1ccccc1C[C@]1(C(=O)NCC(O)CO)COC(c2ccc(OCCCO)cc2)=N1 (stereo not given in full)	0.896 (inactive)	0.746	24.8 (active)	10.2 (active)	3.96 (inactive)	0.91 (inactive)	-0.0894	-2.99 (inactive)	-0.28 (inactive)	-2.11	-0.226	-0.314	0.0226	-1.02	-1.29	-0.727	-0.491 (inactive)	-1.26	-0.714	2.56 (inactive)
C=CCN1Cc2ccccc2C[C@]2(N=C(c3ccc(OCCCO)cc3)O[C@@H]2c2ccccc2)C1=O	1.35 (inactive)	0.32	24.3 (active)	12.6 (active)	-0.0845 (inactive)	1.93 (inactive)	1.95	-2.9 (inactive)	0.272 (inactive)	-2.7	-0.584	0.975	-0.676	-3.58	-3.71	0.96	0.101 (inactive)	-1.16	-0.762	-2.13 (inactive)
[N-]=[N+]=Nc1ccccc1[C@H]1OC(c2ccc(OCCCO)cc2)=N[C@@]1(CCS(=O)(=O)c1ccccc1)C(=O)N1CCOCC1	0.399 (inactive)	1.48	31 (active)	23.6 (active)	1.88 (inactive)	4.6 (inactive)	0.211	0.404 (inactive)	1.56 (inactive)	1.36	0.412	-0.0376	0.402	-0.655	-0.184	-1.34	-0.392 (inactive)	-0.666	-1.47	-0.913 (inactive)
CC(=O)n1cc(C(O)C2C=CC3C(=O)N(c4ccccc4)C(=O)C3N2Nc2ccc(C#N)cc2)c2ccccc21 (stereo not given)	-0.947 (inactive)	0.201	21.5 (active)	6.32 (inactive)	0.566 (inactive)	1.37 (inactive)	-0.784	-1.15 (inactive)	-4.31 (inactive)	-3.01	1.38	-0.876	0.52	0.245	-0.434	-1.04	-0.855 (inactive)	0.423	-0.488	1.52 (inactive)
